# Measurements taken from paper PMC7862700, “An all-to-all approach to the identification of sequence-specific readers for epigenetic DNA modifications on cytosine”.
# Key:
# Experiment in all cases: DAPPL (digital affinity profiling via proximity ligation, sequencing); 10 mM Tris-HCl pH 7.5, 50 mM NaCl, 1 mM DTT, 4% glycerol, room temperature, 30 min; GST-TFs on glutathione beads, 16-mer random dsDNA library, 0.1% formaldehyde crosslink after washing; high values mean tight binding
# Details in all cases: protein: recombinant; tags: N-terminal GST; dsDNA, one strand shown
# ELK1 = molecular target: T1, ELK1 (Homo sapiens, UniProt P19419 1-428)
# T1 sequence: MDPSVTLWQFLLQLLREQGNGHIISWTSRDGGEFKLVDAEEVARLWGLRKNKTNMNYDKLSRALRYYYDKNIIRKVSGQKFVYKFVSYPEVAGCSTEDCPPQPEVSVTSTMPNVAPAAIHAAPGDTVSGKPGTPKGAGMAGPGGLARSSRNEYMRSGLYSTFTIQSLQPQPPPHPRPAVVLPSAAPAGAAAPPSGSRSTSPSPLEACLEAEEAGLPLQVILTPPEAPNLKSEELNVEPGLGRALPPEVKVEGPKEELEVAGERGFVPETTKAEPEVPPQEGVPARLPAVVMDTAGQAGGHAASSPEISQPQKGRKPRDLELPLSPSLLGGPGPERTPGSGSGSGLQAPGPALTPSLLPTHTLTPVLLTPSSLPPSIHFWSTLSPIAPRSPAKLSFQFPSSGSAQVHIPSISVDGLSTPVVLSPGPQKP
# Procedure, shortened: (§1)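 Pools were built from human transcription factors expressed in yeast as GST fusions, captured on glutathione beads and DNA-barcoded, along with a tag-only sample. Incubation with 200 nmole of a 16-mer random double-stranded DNA library lasted 30 min at room temperature in Tris/NaCl/DTT/glycerol buffer, and was followed by washing, 0.1% formaldehyde crosslinking, proximity ligation, PCR amplification and Illumina NextSeq500 sequencing. Binding signal is the quotient of each hexamer's read frequency for a factor and its frequency for the tag-only sample.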
# GABPA = molecular target: T2, GABPA (Homo sapiens, UniProt Q06546 1-454)
# T2 sequence: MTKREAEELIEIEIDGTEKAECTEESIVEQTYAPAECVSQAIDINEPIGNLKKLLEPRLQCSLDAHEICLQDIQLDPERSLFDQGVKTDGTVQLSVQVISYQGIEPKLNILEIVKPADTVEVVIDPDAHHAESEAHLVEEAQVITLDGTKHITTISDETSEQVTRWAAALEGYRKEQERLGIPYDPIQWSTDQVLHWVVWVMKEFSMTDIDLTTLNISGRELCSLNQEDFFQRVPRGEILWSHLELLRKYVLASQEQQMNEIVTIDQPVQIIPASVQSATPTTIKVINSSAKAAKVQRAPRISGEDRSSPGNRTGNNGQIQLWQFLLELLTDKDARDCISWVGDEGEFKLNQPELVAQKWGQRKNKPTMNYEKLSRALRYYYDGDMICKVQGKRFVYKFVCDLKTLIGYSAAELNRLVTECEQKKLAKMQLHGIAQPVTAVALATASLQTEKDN
# Procedure, shortened: as §1
# ERG = molecular target: T3, ERG (Homo sapiens, UniProt P11308 1-479)
# T3 sequence: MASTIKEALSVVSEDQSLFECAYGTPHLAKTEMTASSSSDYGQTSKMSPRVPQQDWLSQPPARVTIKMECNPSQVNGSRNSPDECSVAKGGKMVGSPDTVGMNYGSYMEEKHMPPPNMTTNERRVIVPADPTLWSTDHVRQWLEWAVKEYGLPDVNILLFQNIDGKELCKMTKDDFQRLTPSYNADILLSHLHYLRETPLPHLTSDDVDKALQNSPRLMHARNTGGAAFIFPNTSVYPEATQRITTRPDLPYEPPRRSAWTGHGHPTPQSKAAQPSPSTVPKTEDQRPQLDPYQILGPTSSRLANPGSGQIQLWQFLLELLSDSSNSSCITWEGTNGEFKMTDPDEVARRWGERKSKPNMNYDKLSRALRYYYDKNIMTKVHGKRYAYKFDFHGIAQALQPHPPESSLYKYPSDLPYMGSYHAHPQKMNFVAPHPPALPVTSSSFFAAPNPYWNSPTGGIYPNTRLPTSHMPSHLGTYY
# Procedure, shortened: as §1
# ELF1 = ELF1 (Homo sapiens, UniProt P32519 1-619)
# Chain of ELF1 (P32519 whole entry): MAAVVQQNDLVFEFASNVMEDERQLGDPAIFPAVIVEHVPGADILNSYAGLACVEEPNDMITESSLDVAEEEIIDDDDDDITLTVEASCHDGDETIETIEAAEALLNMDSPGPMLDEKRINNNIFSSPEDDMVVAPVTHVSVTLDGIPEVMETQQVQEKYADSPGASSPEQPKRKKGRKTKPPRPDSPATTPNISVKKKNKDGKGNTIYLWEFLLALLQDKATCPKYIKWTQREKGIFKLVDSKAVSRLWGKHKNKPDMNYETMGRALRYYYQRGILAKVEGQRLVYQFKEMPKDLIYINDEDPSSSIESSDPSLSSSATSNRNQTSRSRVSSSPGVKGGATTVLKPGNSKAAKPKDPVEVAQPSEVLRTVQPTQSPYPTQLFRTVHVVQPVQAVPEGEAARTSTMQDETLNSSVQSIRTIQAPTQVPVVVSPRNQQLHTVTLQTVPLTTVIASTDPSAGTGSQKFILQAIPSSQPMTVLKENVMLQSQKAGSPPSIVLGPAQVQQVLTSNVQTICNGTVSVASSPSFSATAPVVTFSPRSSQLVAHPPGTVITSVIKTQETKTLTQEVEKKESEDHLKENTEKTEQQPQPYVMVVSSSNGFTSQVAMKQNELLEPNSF
# Procedure, shortened: as §1
# EHF = molecular target: T4, EHF (Homo sapiens, UniProt Q9NZC4 1-300)
# T4 sequence: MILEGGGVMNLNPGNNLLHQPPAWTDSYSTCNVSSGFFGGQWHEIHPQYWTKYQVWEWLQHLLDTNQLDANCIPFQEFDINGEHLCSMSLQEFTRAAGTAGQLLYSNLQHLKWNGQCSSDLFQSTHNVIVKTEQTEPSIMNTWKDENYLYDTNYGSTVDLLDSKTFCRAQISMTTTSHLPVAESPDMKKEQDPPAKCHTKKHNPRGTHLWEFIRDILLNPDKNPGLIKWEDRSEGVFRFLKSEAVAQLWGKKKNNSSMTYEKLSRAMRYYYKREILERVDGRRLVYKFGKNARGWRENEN
# Procedure, shortened: as §1
# SPI1 = SPI1 (Homo sapiens, UniProt P17947 1-270)
# Procedure, shortened: as §1
# FEV = molecular target: T5, FEV (Homo sapiens, UniProt Q99581 1-238)
# T5 sequence: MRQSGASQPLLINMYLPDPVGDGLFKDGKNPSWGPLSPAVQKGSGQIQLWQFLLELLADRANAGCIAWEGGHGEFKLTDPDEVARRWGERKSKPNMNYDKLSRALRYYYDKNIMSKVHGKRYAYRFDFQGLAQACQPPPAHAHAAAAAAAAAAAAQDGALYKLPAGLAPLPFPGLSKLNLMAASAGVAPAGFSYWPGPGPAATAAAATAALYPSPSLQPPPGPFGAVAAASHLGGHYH
# Procedure, shortened: as §1
# ETV5 = ETV5 (Homo sapiens, UniProt P41161 1-510)
# Chain of ETV5 (P41161 whole entry): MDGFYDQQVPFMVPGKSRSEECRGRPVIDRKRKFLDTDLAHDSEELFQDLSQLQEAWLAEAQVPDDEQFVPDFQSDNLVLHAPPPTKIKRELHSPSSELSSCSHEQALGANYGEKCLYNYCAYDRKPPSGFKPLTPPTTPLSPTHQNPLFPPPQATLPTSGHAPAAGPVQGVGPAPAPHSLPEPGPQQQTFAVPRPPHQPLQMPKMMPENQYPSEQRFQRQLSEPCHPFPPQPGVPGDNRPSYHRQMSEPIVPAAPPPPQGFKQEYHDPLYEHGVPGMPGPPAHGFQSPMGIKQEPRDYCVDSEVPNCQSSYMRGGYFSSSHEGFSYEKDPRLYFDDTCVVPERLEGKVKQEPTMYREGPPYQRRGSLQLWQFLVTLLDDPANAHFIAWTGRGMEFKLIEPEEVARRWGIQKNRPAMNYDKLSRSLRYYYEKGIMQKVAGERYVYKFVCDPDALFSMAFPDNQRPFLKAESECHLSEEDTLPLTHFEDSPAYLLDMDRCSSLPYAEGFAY
# Procedure, shortened: as §1
# ELF4 = ELF4 (Homo sapiens, UniProt Q99607 1-663)
# Chain of ELF4 (Q99607 whole entry): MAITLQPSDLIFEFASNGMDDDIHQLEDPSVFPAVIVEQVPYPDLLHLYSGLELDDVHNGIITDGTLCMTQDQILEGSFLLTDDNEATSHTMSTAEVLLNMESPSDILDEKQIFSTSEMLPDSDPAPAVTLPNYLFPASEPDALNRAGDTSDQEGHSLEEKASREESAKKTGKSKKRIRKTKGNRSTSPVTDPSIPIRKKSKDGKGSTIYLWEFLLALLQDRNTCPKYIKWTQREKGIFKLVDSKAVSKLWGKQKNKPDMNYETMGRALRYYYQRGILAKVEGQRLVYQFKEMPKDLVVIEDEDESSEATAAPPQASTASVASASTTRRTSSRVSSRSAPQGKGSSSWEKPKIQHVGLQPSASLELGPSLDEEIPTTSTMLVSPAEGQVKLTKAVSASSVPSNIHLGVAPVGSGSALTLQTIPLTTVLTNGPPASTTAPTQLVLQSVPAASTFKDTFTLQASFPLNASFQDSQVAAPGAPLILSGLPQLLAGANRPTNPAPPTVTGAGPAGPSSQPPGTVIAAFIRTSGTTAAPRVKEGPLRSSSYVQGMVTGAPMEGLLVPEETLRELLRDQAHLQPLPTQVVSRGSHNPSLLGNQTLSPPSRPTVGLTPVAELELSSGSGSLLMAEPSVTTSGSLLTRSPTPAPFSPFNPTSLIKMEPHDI
# Procedure, shortened: as §1
# ELK4 = molecular target: T6, ELK4 (Homo sapiens, UniProt P28324-2 1-405)
# T6 sequence: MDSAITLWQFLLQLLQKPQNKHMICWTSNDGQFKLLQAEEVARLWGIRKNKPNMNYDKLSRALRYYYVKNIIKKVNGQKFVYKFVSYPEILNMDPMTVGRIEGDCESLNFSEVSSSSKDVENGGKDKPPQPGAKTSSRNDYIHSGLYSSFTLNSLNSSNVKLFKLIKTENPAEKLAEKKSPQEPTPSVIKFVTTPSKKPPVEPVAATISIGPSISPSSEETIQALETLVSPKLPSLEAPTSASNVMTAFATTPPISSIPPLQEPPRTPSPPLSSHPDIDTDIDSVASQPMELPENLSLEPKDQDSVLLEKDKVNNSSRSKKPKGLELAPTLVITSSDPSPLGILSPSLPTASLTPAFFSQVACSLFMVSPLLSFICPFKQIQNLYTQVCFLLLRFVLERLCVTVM
# Procedure, shortened: as §1
# ELF3 = molecular target: T7, ELF3 (Homo sapiens, UniProt P78545 1-371)
# T7 sequence: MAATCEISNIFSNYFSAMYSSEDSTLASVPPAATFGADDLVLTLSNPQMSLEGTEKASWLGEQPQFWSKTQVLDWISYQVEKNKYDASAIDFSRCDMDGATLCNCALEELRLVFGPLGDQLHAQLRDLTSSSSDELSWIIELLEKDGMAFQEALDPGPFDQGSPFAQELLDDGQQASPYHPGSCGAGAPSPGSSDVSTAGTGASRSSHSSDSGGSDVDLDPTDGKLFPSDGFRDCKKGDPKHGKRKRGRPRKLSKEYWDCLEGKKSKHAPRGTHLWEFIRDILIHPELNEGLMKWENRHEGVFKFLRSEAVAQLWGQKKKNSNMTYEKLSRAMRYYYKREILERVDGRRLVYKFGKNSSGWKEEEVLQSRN
# Procedure, shortened: as §1
# ETV1 = ETV1 (Homo sapiens, UniProt P50549 1-477)
# Chain of ETV1 (P50549 whole entry): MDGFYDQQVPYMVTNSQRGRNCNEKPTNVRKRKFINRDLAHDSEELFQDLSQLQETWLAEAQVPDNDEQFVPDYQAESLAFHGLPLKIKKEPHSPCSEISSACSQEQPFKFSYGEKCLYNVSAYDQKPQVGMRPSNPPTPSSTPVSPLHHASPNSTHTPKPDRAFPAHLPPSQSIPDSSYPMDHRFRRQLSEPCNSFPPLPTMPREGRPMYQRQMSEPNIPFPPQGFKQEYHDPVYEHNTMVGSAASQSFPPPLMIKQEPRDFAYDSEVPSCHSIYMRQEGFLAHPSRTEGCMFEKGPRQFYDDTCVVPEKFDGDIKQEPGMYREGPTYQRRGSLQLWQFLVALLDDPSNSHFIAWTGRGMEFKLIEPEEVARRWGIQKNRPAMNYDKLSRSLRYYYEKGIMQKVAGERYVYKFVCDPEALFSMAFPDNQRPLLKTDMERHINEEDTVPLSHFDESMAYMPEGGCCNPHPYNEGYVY
# Procedure, shortened: as §1
# ERF = molecular target: T8, ERF (Homo sapiens, UniProt P50548 1-548)
# T8 sequence: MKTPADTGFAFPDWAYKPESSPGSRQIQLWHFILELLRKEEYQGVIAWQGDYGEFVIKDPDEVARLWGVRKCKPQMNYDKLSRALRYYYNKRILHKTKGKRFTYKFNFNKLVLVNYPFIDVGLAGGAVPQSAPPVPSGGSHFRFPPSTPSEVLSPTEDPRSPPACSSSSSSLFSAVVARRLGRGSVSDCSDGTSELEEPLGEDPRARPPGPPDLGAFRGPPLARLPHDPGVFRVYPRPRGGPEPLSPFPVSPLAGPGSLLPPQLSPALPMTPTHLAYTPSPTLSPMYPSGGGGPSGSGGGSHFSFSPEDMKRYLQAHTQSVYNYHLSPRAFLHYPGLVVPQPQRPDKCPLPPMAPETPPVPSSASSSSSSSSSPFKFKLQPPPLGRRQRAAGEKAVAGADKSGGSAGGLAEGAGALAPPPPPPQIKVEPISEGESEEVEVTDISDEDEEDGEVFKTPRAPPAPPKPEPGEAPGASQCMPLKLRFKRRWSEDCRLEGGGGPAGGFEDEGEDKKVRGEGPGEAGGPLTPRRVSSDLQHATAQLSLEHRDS
# Procedure, shortened: as §1
# ETV3L = molecular target: T9, ETV3L (Homo sapiens, UniProt Q6ZN32 1-361)
# T9 sequence: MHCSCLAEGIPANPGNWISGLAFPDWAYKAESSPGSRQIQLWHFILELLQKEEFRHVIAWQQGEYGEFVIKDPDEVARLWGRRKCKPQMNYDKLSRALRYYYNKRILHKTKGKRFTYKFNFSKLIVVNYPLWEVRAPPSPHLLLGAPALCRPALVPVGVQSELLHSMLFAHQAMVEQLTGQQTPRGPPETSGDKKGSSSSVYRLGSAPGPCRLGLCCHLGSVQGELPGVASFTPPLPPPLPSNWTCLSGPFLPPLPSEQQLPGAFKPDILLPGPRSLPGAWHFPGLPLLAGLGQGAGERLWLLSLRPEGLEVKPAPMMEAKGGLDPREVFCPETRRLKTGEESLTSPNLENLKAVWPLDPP
# Procedure, shortened: as §1
# ETS2 = molecular target: T10, ETS2 (Homo sapiens, UniProt P15036 1-469)
# T10 sequence: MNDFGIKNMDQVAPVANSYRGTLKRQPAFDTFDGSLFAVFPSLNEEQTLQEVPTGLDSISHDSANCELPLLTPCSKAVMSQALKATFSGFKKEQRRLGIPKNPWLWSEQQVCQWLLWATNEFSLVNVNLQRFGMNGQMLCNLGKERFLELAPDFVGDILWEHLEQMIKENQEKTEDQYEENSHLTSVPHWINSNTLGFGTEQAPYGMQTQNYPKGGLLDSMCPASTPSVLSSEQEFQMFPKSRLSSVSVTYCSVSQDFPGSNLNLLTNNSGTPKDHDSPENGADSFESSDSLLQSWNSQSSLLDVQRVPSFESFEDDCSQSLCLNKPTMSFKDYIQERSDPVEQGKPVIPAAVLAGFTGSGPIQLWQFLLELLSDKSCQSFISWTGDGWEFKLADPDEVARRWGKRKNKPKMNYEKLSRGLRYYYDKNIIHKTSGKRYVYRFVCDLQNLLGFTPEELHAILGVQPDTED
# Procedure, shortened: as §1
# ETV7 = molecular target: T11, ETV7 (Homo sapiens, UniProt Q9Y603 1-341)
# T11 sequence: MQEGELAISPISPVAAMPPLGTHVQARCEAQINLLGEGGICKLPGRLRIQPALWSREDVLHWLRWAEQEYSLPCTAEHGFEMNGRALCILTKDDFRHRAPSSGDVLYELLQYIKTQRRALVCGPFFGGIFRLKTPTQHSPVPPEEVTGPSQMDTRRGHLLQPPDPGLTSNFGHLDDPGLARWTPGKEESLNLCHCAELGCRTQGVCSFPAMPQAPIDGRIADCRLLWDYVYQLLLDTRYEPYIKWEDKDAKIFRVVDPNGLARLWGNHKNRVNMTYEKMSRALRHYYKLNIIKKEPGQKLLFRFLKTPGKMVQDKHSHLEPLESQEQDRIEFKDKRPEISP
# Procedure, shortened: as §1
# ETV3 = molecular target: T12, ETV3 (Homo sapiens, UniProt P41162-2 1-143)
# T12 sequence: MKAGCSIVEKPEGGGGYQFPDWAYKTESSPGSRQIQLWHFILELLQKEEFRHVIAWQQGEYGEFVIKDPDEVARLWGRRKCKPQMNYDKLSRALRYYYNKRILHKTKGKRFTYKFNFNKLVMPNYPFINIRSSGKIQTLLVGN
# Procedure, shortened: as §1
# ETV6 = ETV6 (Homo sapiens, UniProt P41212 1-452)
# Chain of ETV6 (P41212 whole entry): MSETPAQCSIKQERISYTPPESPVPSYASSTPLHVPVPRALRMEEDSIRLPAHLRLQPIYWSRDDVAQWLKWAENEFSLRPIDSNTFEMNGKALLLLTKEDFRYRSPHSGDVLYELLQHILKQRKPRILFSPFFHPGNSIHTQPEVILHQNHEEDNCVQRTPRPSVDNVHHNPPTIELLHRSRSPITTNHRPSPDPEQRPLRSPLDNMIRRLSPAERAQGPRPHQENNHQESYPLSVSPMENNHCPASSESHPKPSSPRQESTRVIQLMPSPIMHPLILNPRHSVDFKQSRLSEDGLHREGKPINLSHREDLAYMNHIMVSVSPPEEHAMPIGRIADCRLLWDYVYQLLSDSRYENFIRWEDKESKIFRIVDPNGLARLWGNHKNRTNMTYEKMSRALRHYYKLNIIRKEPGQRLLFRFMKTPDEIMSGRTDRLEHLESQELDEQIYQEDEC
# Procedure, shortened: as §1
sequence,measurement,setting,value
TCACCG,binding signal,ELK1,"1.16 fold enrichment (6-mer frequency, TF over GST control)"
same,binding signal,GABPA,"1.2 fold enrichment (6-mer frequency, TF over GST control)"
same,binding signal,ERG,"1.14 fold enrichment (6-mer frequency, TF over GST control)"
same,binding signal,ELF1,"1.11 fold enrichment (6-mer frequency, TF over GST control)"
same,binding signal,EHF,"1.05 fold enrichment (6-mer frequency, TF over GST control)"
same,binding signal,SPI1,"1.06 fold enrichment (6-mer frequency, TF over GST control)"
same,binding signal,FEV,"1.18 fold enrichment (6-mer frequency, TF over GST control)"
same,binding signal,ETV5,"1.13 fold enrichment (6-mer frequency, TF over GST control)"
same,binding signal,ELF4,"1.21 fold enrichment (6-mer frequency, TF over GST control)"
same,binding signal,ELK4,"1.04 fold enrichment (6-mer frequency, TF over GST control)"
same,binding signal,ELF3,"1.07 fold enrichment (6-mer frequency, TF over GST control)"
same,binding signal,ETV1,"1.15 fold enrichment (6-mer frequency, TF over GST control)"
same,binding signal,ERF,"1.05 fold enrichment (6-mer frequency, TF over GST control)"
same,binding signal,ETV3L,"1.09 fold enrichment (6-mer frequency, TF over GST control)"
same,binding signal,ETS2,"1.15 fold enrichment (6-mer frequency, TF over GST control)"
same,binding signal,ETV7,"1.02 fold enrichment (6-mer frequency, TF over GST control)"
same,binding signal,ETV3,"1.05 fold enrichment (6-mer frequency, TF over GST control)"
same,binding signal,ETV6,"1.03 fold enrichment (6-mer frequency, TF over GST control)"
